Only a selection was taken, and hits are over-represented in it overall.
L3MBTL1 inh-1 – qHTS Assay for the Inhibitors of L3MBTL1. Lethal(3)malignant brain tumor-like protein 1 (Homo sapiens), Q9Y468. AlphaScreen L3MBTL1–H3K9me1 peptide binding. Potency, µM (titrated, usually from 57.1 µM), usual class: inhibitors. 0.66% of 230,000 active; note: nearly all actives have a fitted effect of over 60% in size
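L3MBTL1 (50 nM) pre-complexed 30 min with biotinylated H3(1-15)K9me1 peptide (75 nM), then compounds added for 30 min at room temperature; AlphaScreen streptavidin donor/nickel chelate acceptor beads (10 ug/mL final) read after 30 min dark incubation.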
CtBP-E1A inh – qHTS Assay for Inhibitors of the CtBP/E1A Interaction | CtBP / adenovirus E1A interaction (AlphaScreen) | AlphaScreen GST-E1A/His-CtBP binding, 1536-well; hits give low values | 0.49% of 340,000 active | activity change, % (concentration not given with the values); in the data active = activity change below about -65%; inconclusive = mostly about -30% to -63%
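AlphaScreen with 125 nM GST-E1A and 125 nM His-CtBP (5X stocks) in Tris pH 8.0, 300 mM NaCl, BSA, Tween 20, TCEP. Compounds preincubated 2 h at 37 deg C, then glutathione donor/nickel acceptor beads added for 1 h at 37 deg C in dark.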
Six1-Eya2 blk – qHTS Assay for Inhibitors of the Six1/Eya2 Interaction | Homeobox protein SIX1 (Homo sapiens) + Protein phosphatase EYA2 (Homo sapiens), … | AlphaScreen GST-Six1/His-Eya2 binding, biochemical; hits give low values | activity change, % (test concentration not listed) | 0.56% of 360,000 active | AID 651725, 2012; in the data active = activity change below about -65%; inconclusive = mostly about -30% to -63%
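GST-Six1 + His-Eya2 (5X stock: 250/500 nM); Tris pH 8.0, 300 mM NaCl, 0.05% BSA, 0.02% Tween 20; GSH donor/Ni acceptor beads; 1 h 37 °C dark; AlphaScreen readout.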
JMJD2E inh – qHTS Assay for Inhibitors of Human Jumonji Domain Containing 2E (JMJD2E). 1.6% of 230,000 active. Potency, µM (doses to about 57.1 µM), usual class: inhibitors. JMJD2E catalytic domain, FDH-coupled NADH fluorescence (FDH is formaldehyde dehydrogenase). AID 2147, 2009. Lysine-specific demethylase 4E (Homo sapiens), B2RXH2; active = well fitted inhibition curve with a large enough effect, not every such curve was filed as active; inconclusive = small, poorly fitted or top-dose-only effect, or another doubt; inactive = no such curve, though single readings can be large or run the other way; note: nearly all actives have a fitted effect of over 50% in size
Target sequence (B2RXH2 1-337 limits assumed): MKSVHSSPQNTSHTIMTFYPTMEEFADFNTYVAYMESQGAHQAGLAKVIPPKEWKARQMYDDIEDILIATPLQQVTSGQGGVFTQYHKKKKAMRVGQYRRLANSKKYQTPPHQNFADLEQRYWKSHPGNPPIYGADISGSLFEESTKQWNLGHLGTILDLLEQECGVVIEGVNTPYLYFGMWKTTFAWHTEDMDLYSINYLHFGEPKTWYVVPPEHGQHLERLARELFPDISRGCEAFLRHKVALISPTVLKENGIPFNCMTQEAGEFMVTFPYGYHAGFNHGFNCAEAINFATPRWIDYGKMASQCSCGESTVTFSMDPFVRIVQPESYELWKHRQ
L3MBTL1 inh-2 – qHTS Assay for the Inhibitors of L3MBTL1: Hit Validation. Potency, µM, actives largely listed as inhibitors. AID 540279, 2011. 91% of 500 active. shares compounds with L3MBTL1 inh-1. L3MBTL1 methyl-lysine binding inhibition, biochemical qHTS; note: nearly all actives have a fitted effect of over 70% in size
L3MBTL1 ctr – qHTS Assay for the Inhibitors of L3MBTL1: Hit Validationin AlphaScreen Counterscreen; shares compounds with L3MBTL1 inh-1; AlphaScreen counterscreen, signal inhibition; Potency, µM (series often up to 57.1 µM), most hits filed as inhibitors; 500 tested, under 10 active
Each line names hits and unclear results; the compound was inactive in the other large screens (follow-up assays come after a bar, where shown). Unless noted, calls come from the whole dose curve; as a rule, active = well fitted curve in the direction sought with a large enough effect; inconclusive = small, poorly fitted or top-dose-only effect, or another doubt; inactive = no such curve, though single readings can be large; an effect the other way counts as inactive or inconclusive.

Cc1cc(C)nc(N2CCCC(C(=O)NCC(c3ccccc3)c3ccccc3)C2)n1 (stereo not drawn)	none
Cn1nc2c(c1C(=O)O)CCCC2	L3MBTL1 inh-1 5.6µM | L3MBTL1 inh-2 15 | L3MBTL1 ctr inactive
O=C(/C=C/c1ccco1)NCC1OCCc2ccccc21 (stereo not drawn)	L3MBTL1 inh-1 22µM, Six1-Eya2 blk inconclusive, JMJD2E inh inconclusive | L3MBTL1 inh-2 6 | L3MBTL1 ctr inactive
CCOc1ccc(/C=c2\sc3nc(-c4ccco4)nn3c2=O)cc1OCC	none
CN(C)C(=O)c1cnc(-c2ccccc2)nc1-c1ccccc1	none (no result: L3MBTL1 inh-1, JMJD2E inh)
Cc1ccc2nc(-c3ccc(O)c(O)c3)cn2c1	L3MBTL1 inh-1 32µM (no result: JMJD2E inh) | L3MBTL1 inh-2 5.3 | L3MBTL1 ctr inactive
Cc1ccc(/C=C2\SC(=S)N(C3CCS(=O)(=O)C3)C2=O)o1 (stereo not drawn)	L3MBTL1 inh-1 25µM | L3MBTL1 inh-2 21 | L3MBTL1 ctr inactive
C=C(C)CCOC(=O)C(CC(=O)O)NCc1ccco1 (stereo not drawn)	L3MBTL1 inh-1 28µM (no result: CtBP-E1A inh) | L3MBTL1 inh-2 9.5 | L3MBTL1 ctr inactive
COc1ccc(OC)c(-c2oc3ccccc3c(=O)c2O)c1	JMJD2E inh inconclusive
O=C(CN1CCOCC1)N/N=C/c1ccco1	none
CCCCC/C=C\C/C=C\C/C=C\C/C=C\CCCCCC(=O)NCC(=O)O	none (no result: L3MBTL1 inh-1, CtBP-E1A inh, Six1-Eya2 blk)
Cc1ccc(C(=O)OCC(=O)c2ccc(CC(=O)N3CCOCC3)s2)c(C)c1	L3MBTL1 inh-1 20µM (no result: JMJD2E inh) | L3MBTL1 inh-2 3 | L3MBTL1 ctr inactive
CC(=O)OCC1=C(C(=O)O)N2C(=O)[C@@H](NC(=O)CSc3ccncc3)[C@H]2SC1	L3MBTL1 inh-1 16µM, JMJD2E inh inconclusive | L3MBTL1 inh-2 3 | L3MBTL1 ctr inactive
CCn1c2ccccc2c2cc(N=C3SC(CC(=O)Nc4ccccc4OC)C(=O)N3CCOC)ccc21 (stereo not drawn)	L3MBTL1 inh-1 28µM | L3MBTL1 inh-2 7.5 | L3MBTL1 ctr inconclusive
Cc1cc(C(C#N)c2ccccc2F)n2ncnc2n1 (stereo not drawn)	none
CC(=O)OCC1=C(C(=O)O)N2C(=O)[C@@H](NC(=O)Cc3cccs3)[C@@H]2SC1	none (no result: L3MBTL1 inh-1, CtBP-E1A inh, Six1-Eya2 blk)
COc1ccc(OC)c(S(=O)(=O)n2nnc3ccccc32)c1	Six1-Eya2 blk inconclusive
CCN(c1ccccc1)S(=O)(=O)c1ccc(OC)c(NC(=O)c2ccco2)c1	none (no result: L3MBTL1 inh-1, JMJD2E inh)
COc1ccccc1/C=c1\sc2nc(-c3ccco3)nn2c1=O	L3MBTL1 inh-1 13µM | L3MBTL1 inh-2 12 | L3MBTL1 ctr inactive
COc1ccc(C2CC(=O)Nc3cc(OC)c(OC)cc32)cc1Br (stereo not drawn)	none (no result: JMJD2E inh)
COc1ccc(C2CC(=O)Nc3ccccc3S2(=O)=O)cc1OC (stereo not drawn)	L3MBTL1 inh-1 11µM, JMJD2E inh inconclusive | L3MBTL1 inh-2 inconclusive | L3MBTL1 ctr inactive
C/C(=N\Nc1ccc2nncn2n1)c1ccco1	none
Cc1cn(C2CC(N=[N+]=[N-])C(CO)O2)c(=O)[nH]c1=O (stereo not drawn)	none (no result: L3MBTL1 inh-1, CtBP-E1A inh, Six1-Eya2 blk)
NS(=O)(=O)c1ccc(-c2ccc(/C=C3\SC(=S)N(C4CCS(=O)(=O)C4)C3=O)o2)cc1 (stereo not drawn)	none (no result: L3MBTL1 inh-1)
Cc1ccnc(NC(c2cccnc2)c2ccc3cccnc3c2O)c1 (stereo not drawn)	L3MBTL1 inh-1 13µM, CtBP-E1A inh -99, Six1-Eya2 blk -86, JMJD2E inh 5.6µM | L3MBTL1 inh-2 11 | L3MBTL1 ctr inactive
O=C(O)c1ccc(N2CCS(=O)(=O)CC2)cc1	JMJD2E inh inconclusive
CC(=NNC(=O)c1cccc(S(=O)(=O)N2CCOCC2)c1)c1ccc(Cl)cc1	none (no result: JMJD2E inh)

Source: PubChem (National Center for Advancing Translational Sciences (NCATS))
